From PubChem BioAssay AID1159580 (chemical genetic matrix, 2015)
Values joined by “and” are separate entries in the source; they are usually repeats but may differ in a detail not shown here. Identical values can stand only once. In all, about 5,500 compounds went through this assay and about 2,000 (36%) were called active. Inconclusive results (about 18%) are left out. Cut-off read from the data, not from the text of the source: active = normalized growth mostly below about 0.91 (no sharp cut-off); inconclusive = no clear call, values can overlap the other calls; inactive = mostly above about 0.92. The list shows a part of the results.

Test: chemical genetic growth profiling, strain panel (AID 1159580);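 note: tested at 20 µM; growth read once vehicle control cultures reached saturation at 30 °C; 1 = growth at the plate median or of vehicle wells; lower values mean less growth of the strain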
Details: S. cerevisiae deletion strains, growth OD

Measured: normalized growth

COc1ccc2c(c1)OC[C@@H](Cc1ccc(OC)c(OC)c1)[C@@H]2O
inactive: locus YAL013W, strain DEP1, hits give low values 1.01 | locus YAL021C, strain ccr4, hits give low values 0.999 | locus YAL026C, strain drs2, hits give low values 1 | locus YAL030W, strain snc1, hits give low values 0.994 | locus YBL061C, strain skt5, hits give low values 0.99 | locus YBR009C, strain hhf1, hits give low values 0.98 | locus YBR021W, strain FUR4, hits give low values 0.984 | locus YBR023C, strain chs3, hits give low values 0.998 | locus YBR171W, strain sec66, hits give low values 0.99 | locus YBR229C, strain ROT2, hits give low values 1 | locus YBR231C, strain swc5, hits give low values 1 | locus YBR279W, strain paf1, hits give low values 1 | locus YCL011C, strain gbp2, hits give low values 1 | locus YCL016C, strain dcc1, hits give low values 0.999 | locus YCL029C, strain bik1, hits give low values 0.988 | locus YCL069W, strain vba3, hits give low values 0.996 | locus YCR088W, strain abp1, hits give low values 0.983 | locus YDL005C, strain med2, hits give low values 0.975 | locus YDL035C, strain GPR1, hits give low values 0.99 | locus YDL040C, strain nat1, hits give low values 0.994 | locus YDL074C, strain BRE1, hits give low values 0.982 | locus YDL101C, strain DUN1, hits give low values 1.01 | locus YDL134C, strain PPH21, hits give low values 1 | locus YDL185W, strain tfp1, hits give low values 0.997 | locus YDL192W, strain arf1, hits give low values 0.988 | locus YDR001C, strain nth1, hits give low values 0.998 | locus YDR069C, strain doa4, hits give low values 0.996 | locus YDR101C, strain arx1, hits give low values 0.983 | locus YDR150W, strain NUM1, hits give low values 1 | locus YDR159W, strain sac3, hits give low values 0.94 | locus YDR162C, strain NBP2, hits give low values 0.999 | locus YDR195W, strain ref2 0.973 | locus YDR297W, strain sur2, hits give low values 0.985 | locus YDR318W, strain mcm21, hits give low values 0.96 | locus YDR334W, strain swr1, hits give low values 1.01 | locus YDR335W, strain msn5, hits give low values 1.01 | locus YDR388W, hits give low values 0.985 | locus YDR392W, strain spt3, hits give low values 0.91 | locus YDR502C, strain sam2, hits give low values 0.977 | locus YEL003W, strain gim4, hits give low values 1 | locus YEL037C, strain rad23, hits give low values 1.01 | locus YEL061C, strain CIN8 (second series), hits give low values 1 | locus YEL061C, strain CIN8, hits give low values 0.999 | locus YER015W, strain faa2, hits give low values 1 | locus YER016W, strain bim1, hits give low values 0.986 | locus YER110C, hits give low values 0.996 | locus YER111C, strain swi4, hits give low values 0.998 | locus YER155C, strain BEM2 (second series), hits give low values 0.99 | locus YER155C, strain BEM2, hits give low values 0.976 | locus YER167W, strain BCK2, hits give low values 0.958 | locus YFR010W, strain ubp6, hits give low values 0.998 | locus YGL078C, strain dbp3, hits give low values 0.996 | locus YGL086W, strain mad1, hits give low values 0.978 | locus YGL167C, strain pmr1, hits give low values 0.977 | locus YGL173C, strain kem1, hits give low values 1 | locus YGL227W, strain vid30, hits give low values 0.992 | locus YGL240W, strain doc1, hits give low values 1.02 | locus YGL248W, strain PDE1, hits give low values 0.996 | locus YGL253W, strain hxk2, hits give low values 1.02 | locus YGR078C, strain PAC10, hits give low values 1.01 | locus YGR135W, strain pre9, hits give low values 0.997 | locus YGR229C, strain SMI1, hits give low values 0.993 | locus YGR252W, strain gcn5, hits give low values 0.922 | locus YHR013C, strain ard1, hits give low values 0.966 | locus YHR027C, strain rpn1, hits give low values 1.02 | locus YHR030C, strain SLT2, hits give low values 0.995 and 1.01 | locus YHR079C, strain IRE1 (second series), hits give low values 0.981 | locus YHR079C, strain IRE1, hits give low values 1.01 | locus YHR094C, strain hxt1, hits give low values 0.989 | locus YHR129C, strain ARP1, hits give low values 0.993 | locus YHR142W, strain chs7, hits give low values 1.01 | locus YHR200W, strain rpn10, hits give low values 0.987 | locus YIL066C, strain RNR3, hits give low values 1 | locus YIL073C, strain SPO22, hits give low values 0.998 | locus YIL125W, strain kgd1, hits give low values 0.996 | locus YIR030C, strain dcg1, hits give low values 0.986 | locus YJL092W, strain hpr5, hits give low values 0.994 | locus YJL095W, strain BCK1 (second series), hits give low values 1 | locus YJL095W, strain BCK1, hits give low values 0.989 and 0.952 | locus YJL115W, strain asf1, hits give low values 1 | locus YJL129C, strain trk1, hits give low values 0.94 | locus YJL134W, strain LCB3, hits give low values 1 | locus YJL154C, strain vps35, hits give low values 1 | locus YJL164C, strain tpk1, hits give low values 0.99 | locus YJL166W, strain qcr8, hits give low values 1.01 | locus YJL168C, strain set2, hits give low values 0.99 | locus YJL187C, strain SWE1 (second series), hits give low values 1 | locus YJL187C, strain SWE1, hits give low values 0.998 | locus YJR043C, strain POL32, hits give low values 0.953 | locus YJR066W, strain TOR1, hits give low values 0.975
active: locus YDR137W, strain rgp1, hits give low values 0.802
